The campaign covered roughly 39,000 compounds. About 3,300 (8.5%) were called active. The list comes from a sample in which actives are over-represented; it also holds similar structures and randomly drawn compounds.
The compounds below were run on HepG2 (assay: cytotoxicity call (relative viability < 0.9)). Conditions: 10 µM.

Structure (SMILES) | cytotoxicity call
NNC(=O)c1cccc([N+](=O)[O-])c1 | inactive
C[C@H](CO)N1C[C@H](C)[C@@H](CN(C)Cc2ccncc2)Oc2ccc(NC(=O)Nc3ccc(C(F)(F)F)cc3)cc2C1=O | inactive
C[C@@H]1CN([C@@H](C)CO)C(=O)c2cccc(NC(=O)c3nc4ccccc4s3)c2O[C@@H]1CN(C)S(=O)(=O)c1cn(C)cn1 | inactive
C[C@@H]1CN([C@H](C)CO)C(=O)c2cc(NC(=O)Nc3ccc(C(F)(F)F)cc3)ccc2O[C@H]1CN(C)Cc1ccncc1 | inactive
CO[C@H](CN(C)S(=O)(=O)c1ccc(F)cc1)[C@H](C)CN([C@@H](C)CO)S(=O)(=O)c1cccc(Cl)c1 | inactive
COc1ccccc1CNC(=O)C[C@@H]1CC[C@H]2[C@@H](COC[C@H](O)CN2C(=O)Nc2ccc(F)cc2)O1 | inactive
Cc1noc(C)c1S(=O)(=O)Nc1ccc2c(c1)C(=O)N([C@@H](C)CO)C[C@@H](C)[C@@H](CN(C)S(=O)(=O)c1ccc(F)cc1)O2 | inactive
C[C@H]1CN([C@@H](C)CO)C(=O)c2cc(NS(=O)(=O)c3ccc(Cl)cc3)ccc2O[C@H]1CN(C)Cc1ccc(C(=O)Nc2ccccc2N)cc1 | inactive
Cc1cccc(S(=O)(=O)N2C[C@@H](O)COC[C@H]3O[C@H](CC(=O)NCc4ccncn4)CC[C@@H]32)c1 | inactive
CCOC(=O)CSc1nc(=O)cn[nH]1 | inactive
C[C@@H]1CN([C@H](C)CO)C(=O)c2cccc(NC(=O)Nc3ccc(F)cc3)c2O[C@@H]1CN(C)CC1CCCCC1 | inactive
C[C@H]1CN([C@@H](C)CO)C(=O)c2cc(NC(=O)CCCCCC(=O)Nc3ccccc3N)ccc2O[C@@H]1CN(C)C(=O)Nc1ccc(F)cc1 | inactive
COC(=O)C1C(O)CCC2CN3CCc4c([nH]c5ccccc45)C3CC21 (configuration not stated) | inactive
COc1ccc(cc1)CN1C[C@]2(CCN(CC2)Cc2ccccc2OC)c2c([nH]c3cc(ccc23)OC)[C@@H]1CO | inactive
COc1ccc(NC(=O)Nc2ccc3c(c2)C(=O)N([C@@H](C)CO)C[C@H](C)[C@H](CN(C)Cc2ccc(C(=O)O)cc2)OCCCC[C@H](C)O3)cc1 | inactive
O=C(Oc1cccc2cccnc12)c1ccccc1 | active
C[C@@H]1CN([C@H](C)CO)S(=O)(=O)c2ccc(C#Cc3ccccc3)cc2O[C@H]1CN(C)C(=O)CN(C)C | active
Cc1ccc(S(=O)(=O)Nc2ccc3c(c2)C(=O)N([C@H](C)CO)C[C@H](C)[C@@H](CN(C)C(=O)Nc2ccc(C(F)(F)F)cc2)OCCCC[C@@H](C)O3)cc1 | inactive
C[C@@H]1CCCCO[C@@H](CN(C)C(=O)Cc2ccccc2)[C@@H](C)CN([C@@H](C)CO)C(=O)c2cc(NC(=O)Nc3ccc(C(F)(F)F)cc3)ccc2O1 | inactive
C[C@@H]1CN([C@@H](C)CO)C(=O)c2cc(C#Cc3ccccc3F)cnc2O[C@@H]1CN(C)S(=O)(=O)c1ccccc1 | inactive
C[C@H]1CN([C@@H](C)CO)C(=O)c2cccc(NS(C)(=O)=O)c2O[C@@H]1CN(C)C(=O)Nc1ccc(F)cc1 | inactive

Structure (SMILES) | cytotoxicity call
COc1ccc(S(=O)(=O)Nc2ccc3c(c2)CC(=O)N([C@H](C)CO)C[C@@H](C)[C@H](CN(C)C)O3)cc1 | inactive
COc1ccc(NC(=O)N(C)C[C@@H]2Oc3ccc(NS(=O)(=O)c4cn(C)cn4)cc3C(=O)N([C@H](C)CO)C[C@H]2C)cc1 | inactive
C[C@H](CO)N1C[C@H](C)[C@@H](CN(C)Cc2ccccc2)Oc2ccc(NC(=O)Nc3ccc(C(F)(F)F)cc3)cc2CC1=O | active
CC(C)NC(=O)N(C)C[C@H]1Oc2ccc(NC(=O)CCN3CCOCC3)cc2C(=O)N([C@H](C)CO)C[C@@H]1C | inactive
C[C@H](CO)N1C[C@H](C)[C@@H](CN(C)Cc2ccc(Cl)c(Cl)c2)Oc2c(NC(=O)NC3CCCCC3)cccc2C1=O | inactive
OCCc1ccc(O)c(O[C@H]2O[C@@H](CO)[C@@H](O)[C@@H](O)[C@@H]2O)c1 | inactive
CCS(=O)(=O)N1C[C@]2(CN(Cc3cccc(c3)Cl)[C@@H](CO)c3c2c2ccc(cc2n3C)OC)C1 | inactive
C[C@@H]1CN([C@@H](C)CO)C(=O)Cc2cc(NC(=O)Nc3ccc(C(F)(F)F)cc3)ccc2O[C@H]1CN(C)Cc1ccccc1 | inactive
C[C@@H]1CN([C@H](C)CO)C(=O)c2cc(NC(=O)c3ccccc3)ccc2O[C@@H](C)CCCCO[C@H]1CN(C)S(=O)(=O)c1ccc(Cl)cc1 | active
Cc1cc(C(=O)Nc2cccc3c2O[C@H](CN(C)C(=O)NC(C)C)[C@H](C)CN([C@H](C)CO)C3=O)n(C)n1 | inactive
C[C@H]1CN([C@@H](C)CO)C(=O)c2cccc(NC(=O)c3nc4ccccc4s3)c2O[C@@H]1CN(C)Cc1ccc(-c2ccccc2)cc1 | inactive
C[C@H](CO)N1C[C@H](C)[C@H](CN(C)S(=O)(=O)c2cn(C)cn2)Oc2ncc(-c3cccc(C(F)(F)F)c3)cc2C1=O | active
Cc1noc(C)c1S(=O)(=O)Nc1cccc2c1O[C@@H](CN(C)Cc1ccc(Oc3ccccc3)cc1)[C@@H](C)CN([C@@H](C)CO)C2=O | inactive
CCS(=O)(=O)NCC[C@H]1CC[C@H](NS(=O)(=O)c2cccc(F)c2)[C@@H](CO)O1 | inactive
C[C@@H]1CN([C@@H](C)CO)C(=O)c2cc(NC(=O)Nc3ccc(F)cc3)ccc2O[C@@H](C)CCCCO[C@@H]1CN(C)Cc1ccc2c(c1)OCO2 | active
C[C@@H]1CCCCO[C@@H](CN(C)Cc2ccc(C(=O)O)cc2)[C@@H](C)CN([C@H](C)CO)C(=O)c2cc(NS(=O)(=O)c3cccs3)ccc2O1 | inactive
O=C1CCCSc2ccccc21 | inactive
COc1ccc(cc1)S(=O)(=O)N1C[C@]2(C1)CN([C@H](CO)c1c2c2ccc(cc2n1C)OC)C(=O)CN(C)C | active
C[C@H](O)C#Cc1ccc2c(c1)O[C@@H](CN(C)C)[C@H](C)CN([C@@H](C)CO)S2(=O)=O | inactive
Cc1ccc(S(=O)(=O)Nc2ccc3c(c2)C(=O)N([C@@H](C)CO)C[C@H](C)[C@H](CN(C)C(=O)Nc2cccc4ccccc24)OCCCC[C@H](C)O3)cc1 | inactive
C[C@H]1CN([C@@H](C)CO)C(=O)c2cccc(NC(=O)CCCCCC(=O)Nc3ccccc3N)c2O[C@@H]1CN(C)C(=O)Nc1ccc(C(F)(F)F)cc1 | inactive

From the antibiotic and cytotoxicity screens of Wong et al. (2023)
